Reference: PubChem BioAssay AID652104 (National Center for Advancing Translational Sciences (NCATS), 2013)
The campaign covered roughly 410,000 compounds. About 7,200 (1.8%) were called active. About 7% were inconclusive and are not listed. This excerpt belongs to a sample that is enriched for actives. Values without a mark were called inactive. Calls come from the whole dose curve; as a rule, active = well fitted activation curve with a large enough effect; inconclusive = small, poorly fitted or top-dose-only effect, or another doubt; inactive = no such curve, though single readings can be large or run the other way.

Test: qHTS of TDP-43 Inhibitors; note: nearly all actives have a fitted effect of over 50% in size; for growth rescue (activation): % of control where 0% means no effect
Settings: TDP-43 expressing yeast growth rescue, BacTiter-Glo, 24 h; series mostly up to 46.1 µM; growth rescue (activation): at the top concentration
Text: The goal of this project is to identify new chemical probes capable of reversing the toxicity associated with TDP-43 which is associated with frontotemporal lobar degeneration and amyotrophic lateral sclerosis. These compounds will provide a complementary approach to deciphering the tangled mechanisms of toxicity and protection that we have uncovered through genome-wide genetic screens and are beginning to uncover in a large-scale proteomics analysis with mass spectroscopy.
To this end, a miniaturized assay was developed to be screened against the Molecular Libraries Small Molecule Repository (MLSMR) to discover TDP-43 inhibitors. Please note that in the set-up this yeast-based assay compounds that inhibit as TDP-43, have a read-out as activators.
NIH Chemical Genomics Center [NCGC]
NIH Molecular Libraries Probe Centers Network [MLPCN]
Assay Submitter (PI): Susan Lindquist, Whitehead Institute/MIT
Dispense 2.5 microL yeast galactose medium per 1536-well plate, pin compound, dispense 2.5 microL TDP-43 expressing yeast in galactose medium at OD600=0.02 (pregrown in raffinose medium to mid-log phase) per well, incubate for 24 hr at 30 deg C, and cell growth will be measured using 5 microL of Bactiter/Glo reagent to entire plate and read using Luminescence Protocol in ViewLux.
Potency is the fitted concentration of half-maximal effect.

| Structure (SMILES) | growth rescue (activation) | Potency |
| --- | --- | --- |
| Cc1cccc(CSc2nc3ccncc3n2Cc2ccc(C(=O)O)cc2)c1 | 14.6% | – |
| N#Cc1ccccc1Cn1cnc2nc3c(cc2c1=O)CCCC3 | -11% | – |
| COc1ccc2[nH]c3c(C)c4cc[n+](C)cc4c(C)c3c2c1 | 0% | – |
| O=C(O)c1cc([N+](=O)[O-])c(Nc2cccc3ccccc23)c([N+](=O)[O-])c1 | – | 11.2 µM (active) |
| COCCCNC(=O)c1ccc2c(c1)ncn2-c1ccccc1OC | 7.43% | – |
| COc1ccc(S(=O)(=O)NCC(c2ccc(N(C)C)cc2)N2CCc3ccccc32)cc1OC (stereo not drawn) | -42.7% [at 9.22 µM] | – |
| COc1ccc(-c2ccc(CN3C(C(C)C)C(=O)N(Cc4cn(CC5CCCCC5)nn4)CCS3(=O)=O)cc2)cn1 (stereo not drawn) | 18.7% | – |
| COc1ccc(C(=O)NCC(c2ccc(N(C)C)cc2)N2CCc3ccccc32)c(OC)c1 (stereo not drawn) | 7.72% | – |
| O=C(COC(=O)c1ccc(Cl)nc1)NCc1cccs1 | 16.7% | – |
| COc1ccc(C2(Nc3cccc(F)c3)C(=O)c3ccccc3C2=O)cc1 | 9.65% | – |
| Cc1ccc(-n2c(Cc3cccs3)nnc2SCC(=O)OC(C)C)cc1 | 16.6% | – |
| CCc1noc(C)c1C(=O)Nc1nc(-c2ccccc2)cs1 | – | 11.2 µM (active) |
| O=S(=O)(Nc1ccc(OC(F)(F)F)cc1)c1cccc2nonc12 | – | 11.2 µM (active) |
| Cc1ccccc1CNC(=O)CCc1cn(Cc2ccccc2C)c2ccccc12 | 20.1% | – |
| CCCCCn1c(=O)[nH]c2cc(C(=O)Nc3cc(C)cc(C)c3)ccc2c1=O | 9.06% | – |
| COc1cccc(CNC(=O)c2ccc3c(c2)sc2nc(-c4cccc(OC)c4)cn23)c1 | 11.4% | – |
| COc1ccc(-c2cn3c(n2)sc2cc(C(=O)Nc4ccccc4F)ccc23)cc1 | 18.7% | – |
| COc1ccc(NC(=O)Cn2c(=O)cc(C)c3c(C)nn(-c4cccc(Cl)c4C)c32)cc1OC | 15.4% | – |
| Cc1ccc(C(=O)COC(=O)CCCC(=O)NC2CCCCC2)cc1[N+](=O)[O-] | 5.33% | – |
| CCc1nn(CC(=O)Nc2cc(C)cc(C)c2)c(=O)c2cc3sccc3n12 | 4.62% | – |
| O=S(=O)(NCc1ccc(Cl)cc1Cl)c1cccs1 | – | 8.91 µM (active) |
| CCN1CCc2nc3sc(C(=O)Nc4ccccc4OC(F)(F)F)c(N)c3cc2C1 | 7.69% | – |
| CCOC(=O)c1ccc(NC(=O)c2csc3c2CCCCC3)cc1 | – | 20 µM (active) |
| COc1cccc(-c2cc(C(=O)N3CCN(c4ccccc4OC)CC3)no2)c1 | – | 22.4 µM (active) |

| Structure (SMILES) | growth rescue (activation) | Potency |
| --- | --- | --- |
| CCn1c(CNS(=O)(=O)c2ccc(Cl)cc2)n[nH]c1=S | -8.25% | – |
| CCOc1ccc(NC(=O)CSc2c3c(nc4ccccc24)CCCC3)cc1 | 16.7% | – |
| CCCCc1nn2c(=O)cc(COC(=O)c3ccc(NC(=O)c4ccccc4C)cc3)nc2s1 | 6.4% | – |
| COc1ccc(N2CCN(C3=NS(=O)(=O)C(c4cccc(Br)c4)=C3C)CC2)cc1 | 15.8% | – |
| COc1cc(C(F)(F)F)c(C(=O)N(C)c2ccc(Cl)cc2)cn1 | -13.9% [at 1.82 µM] | – |
| N/C(=N\OC(=O)Cc1ccccc1[N+](=O)[O-])c1ccc(Br)cc1 | – | 15.8 µM (active) |
| CC1CCc2noc(NC(=O)c3ccc([N+](=O)[O-])cc3)c2C1 (stereo not drawn) | 6.42% | – |
| Cc1nn(-c2ccc(N3CCCCC3)nn2)c(C)c1CCC(=O)NCc1ccccc1F | -10.4% | – |
| COc1cc(OC)c(NC(=O)N2CC3CCCN3c3ccccc32)cc1Cl (stereo not drawn) | 18.7% | – |
| CC(C)CC(=O)N/C(N)=N/c1nc2ccccc2s1 | – | 15.8 µM (active) |
| NNC(=O)c1ccc(COCC(F)(F)C(F)F)cc1 | -5.08% | – |
| COC(=O)c1ccc(Sc2ccc(F)cc2)c(N)c1 | 3.11% | – |
| Cc1cccc(C(CC(=O)NCC2(c3ccccc3)CCCC2)c2ccccc2)c1O (stereo not drawn) | 1.56% | – |
| CCOC(=O)C1CCN(c2ncnc3c2c(-c2ccccc2)cn3-c2ccc(C)cc2)CC1 | -8.43% | – |
| CCn1c(CN2C(=O)CSc3ccccc32)n[nH]c1=S | -24.2% | – |
| Cc1ccc(S(=O)(=O)NCC(=O)N2CCOCCOCCOCCOCC2)cc1 | -6.52% | – |
| Cc1oc2ncnc(N3CCOCC3)c2c1C(=O)NCCc1ccccc1 | 20.6% | – |
| Cc1ccc(NC(=O)Cn2nnc3sc4c(c3c2=O)CCC(C)C4)cc1 (stereo not drawn) | 0% | – |
| COC(=O)c1sc(N)c(C(=O)OC)c1COC(=O)CNS(=O)(=O)c1ccc(C)cc1 | 17.9% | – |
| CCN(CC)C(=O)CSc1nc2ccsc2c(=O)n1Cc1ccccc1Cl | 13.3% | – |
| Cc1ccc(Cl)cc1N1CCN(C(=O)c2cn(C)c3ccc(S(=O)(=O)N(C)C4CCCCC4)cc3c2=O)CC1 | -6.86% | – |
| Cc1ccc(NC(=O)CSc2nc3c([nH]c4ccccc43)c(=O)n2-c2ccccc2)c(C)c1 | 5.4% | – |
| Cc1nc2ccc(NC(=O)N3CCC(c4ccccc4)C3)cc2nc1C (stereo not drawn) | 1.58% | – |
| COc1cc(OC)cc(C(=O)NNC(=O)CNC(=O)c2ccc(Br)o2)c1 | -3.31% | – |
